The structures appear in SMILES notation. Activity calls are given as the source filed them. Unless noted, how the calls were made is not given here.

Experiment [1] concerns Wnt5a (protein binding on small-molecule microarray). Kind of experiment: small molecules binding Wnt5a protein – biophysical, small-molecule microarray, 635/667 nm fluorescence, primary screen (AID 1142).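 Further: fluorescence read at 667 nm with signal to noise per printed feature.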 Particulars: 635 nm fluorescence, higher = more signal.
A short description of experiment [2]: ATP-based viability of Huh7 replicon cells – cell-based, CellTiter-Glo luminescence, basal, 48 h, cytotoxicity control for HCV replication inhibitor project, primary screen (AID 1143).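 Further: Huh7 hepatoma cells carrying a hepatitis C replication reporter with no stimulus; test concentration not given here.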 Particulars: higher = more signal, called active from +8 up or from −8 down. Background: In antiviral work, replicon cells carry a viral genome segment that copies itself.
A short description of experiment [3]: Pseudomonas biofilm growth suppression – PAO1 strain, BacTiter-Glo luminescence, LB-PBS, primary screen (AID 1144). Particulars: P. aeruginosa PAO1 biofilm, 12 h, higher = more signal.
The nature of experiment [4]: basal CRE-LacZ reporter activity in PC12 – cell-based, unstimulated, primary screen (AID 1145). Particulars: no forskolin, luminescence, 4.5 h, higher = more signal, called active from +8 up or from −8 down.
Experiment [5] is described as follows: forskolin-driven CRE-LacZ activity in PC12 – cell-based, CRE-LacZ reporter, forskolin-stimulated, primary screen (AID 1146).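 Further: PC12 cells with 6xCRE LacZ reporter stimulated by forskolin 10 µM; beta-galactosidase reporter signal reflecting CREB driven transcription.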 Particulars: luminescence, 4.5 h, higher = more signal, called active from +8 up or from −8 down.
Experiment [6] addresses Streptavidin (Streptomyces avidinii) (UniProt P22629). Kind of experiment: compounds binding control protein streptavidin – biophysical, small-molecule microarray, 635/667 nm fluorescence, artefact control for SMM compound annotation, primary screen (AID 1147).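 Further: signal reflects streptavidin binding to arrayed compounds as a control protein.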 Particulars: higher = more signal.
A short description of experiment [7]: probe aInhba binding on compound microarray – biochemical, small-molecule microarray, 635/667 nm fluorescence, primary screen (AID 1148).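 Further: score merges 667nm spot fluorescence with signal-to-noise for antibody binding to printed compounds.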 Particulars: higher = more signal.
Experiment [8] addresses Torsin-1A (Homo sapiens) (UniProt O14656). Briefly: TOR1A wild-type binding on microarray – cell lysate, small-molecule microarray, lysate, 635/667 nm, primary screen (AID 1149). Particulars: COS7 hTOR1A-WT lysate, 635 nm fluorescence, higher = more signal.
Experiment [9] shares this target. Kind of experiment: torsin A mutant lysate binding on microarrays – cell lysate, small-molecule microarray, COS7 lysate, 635/667 nm fluorescence, primary screen (AID 1150).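 Further: score pools 667 nm emission and signal to noise measuring lysate protein binding.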 Particulars: COS7 hTOR1A mutant lysate, 635 nm fluorescence, higher = more signal.
Experiment [10] deals with Sonic hedgehog protein (Shh). Briefly: Sonic hedgehog microarray binding compounds – biochemical, small-molecule microarray, 635/667 nm fluorescence, primary screen (AID 1151).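 Further: Shh protein binding to compounds spotted on small-molecule microarray slides; score combines spot fluorescence intensity with signal-to-noise across triplicate slides.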 Particulars: 635 nm fluorescence, higher = more signal.
Experiment [11] can be described thus: optical density shifts of acrAB sulA E. coli – strain DRC41, OD650, 48 h, E. coli filamentation inducer project, primary screen (AID 1152).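 Further: E. coli MC1000 strain DRC41 lacking acrAB efflux pump and sulA.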 Particulars: higher = more signal, called active from +8 up or from −8 down.
The nature of experiment [12]: probe aLefty1 binding on compound microarray – biochemical, small-molecule microarray, 635/667 nm fluorescence, primary screen (AID 1153).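 Further: score merges spot fluorescence with signal-to-noise ratio from the scanned slide images.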 Particulars: higher = more signal.
Experiment [13] in a line: plasmodial surface anion channel blockers, osmotic lysis – cell-based, P. falciparum Indochina, OD700, 1 h, primary screen (AID 1154). Particulars: P. falciparum Indochina infected RBC osmotic lysis, higher = more signal, called active from +8 up or from −8 down.
Experiment [14] in a line: plasmodial surface anion channel blockers, osmotic lysis – cell-based, P. falciparum Indochina, OD700, 2 h, primary screen (AID 1155).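 Further: lysis reports solute entry through the parasite surface anion channel PSAC.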 Particulars: P. falciparum Indochina infected erythrocytes, higher = more signal, called active from +8 up or from −8 down.
Experiment [15] in a line: changes in parasitized red cell lysis, either direction – P. falciparum Indochina, OD700, 3 h, PSAC antagonist project, primary screen (AID 1156). Particulars: P. falciparum-infected erythrocytes, osmotic lysis, higher = more signal, called active from +8 up or from −8 down.
Experiment [16] in a line: plasmodial surface anion channel blockers, osmotic lysis – cell-based, P. falciparum Indochina, OD700, 18 h, primary screen (AID 1157). Particulars: P. falciparum Indochina infected erythrocytes, osmotic lysis OD700, 18 h; higher = more signal, called active from +8 up or from −8 down.
Experiment [17] in a line: S6 kinase pathway phospho-S6 level changes – cell-based, A549, cytoblot, luminescence, serum-stimulated, primary screen (AID 1158).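 Further: serum-stimulated A549 lung adenocarcinoma cells; signal is phosphorylated S6 detected by cytoblot immunostaining with HRP secondary.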 Particulars: 5 h, higher = more signal.
For experiment [18], the target named is NADPH oxidase 2 (Homo sapiens) (UniProt P04839). Kind of experiment: compounds shifting NOX2 Amplex Red fluorescence – cell-based, HEK293-NOX2, PMA-stimulated, NOX inhibitor project, primary screen (AID 1159). Further: test concentration not given here. Particulars: 45 min, higher = more signal, called active from +8 up or from −8 down.
In experiment [19] the target is NADPH oxidase 4 (Homo sapiens) (UniProt Q9NPH5). Briefly: compounds shifting NOX4 Amplex Red fluorescence – cell-based, HEK293-NOX4, tetracycline-induced, NOX inhibitor project, primary screen (AID 1160). Particulars: HEK293-NOX4, Amplex Red H2O2 fluorescence, 45 min; higher = more signal, called active from +8 up or from −8 down.
The target in experiment [20] is NADPH oxidase 5 (Homo sapiens) (UniProt Q96PH1). Briefly: compounds shifting NOX5 Amplex Red fluorescence – cell-based, HEK293-NOX5, NOX inhibitor project, primary screen (AID 1161). Particulars: HEK293-NOX5, ionomycin, 45 min, higher = more signal.
Chain of NADPH oxidase 5 (Homo sapiens) (Q96PH1 whole entry, looked up): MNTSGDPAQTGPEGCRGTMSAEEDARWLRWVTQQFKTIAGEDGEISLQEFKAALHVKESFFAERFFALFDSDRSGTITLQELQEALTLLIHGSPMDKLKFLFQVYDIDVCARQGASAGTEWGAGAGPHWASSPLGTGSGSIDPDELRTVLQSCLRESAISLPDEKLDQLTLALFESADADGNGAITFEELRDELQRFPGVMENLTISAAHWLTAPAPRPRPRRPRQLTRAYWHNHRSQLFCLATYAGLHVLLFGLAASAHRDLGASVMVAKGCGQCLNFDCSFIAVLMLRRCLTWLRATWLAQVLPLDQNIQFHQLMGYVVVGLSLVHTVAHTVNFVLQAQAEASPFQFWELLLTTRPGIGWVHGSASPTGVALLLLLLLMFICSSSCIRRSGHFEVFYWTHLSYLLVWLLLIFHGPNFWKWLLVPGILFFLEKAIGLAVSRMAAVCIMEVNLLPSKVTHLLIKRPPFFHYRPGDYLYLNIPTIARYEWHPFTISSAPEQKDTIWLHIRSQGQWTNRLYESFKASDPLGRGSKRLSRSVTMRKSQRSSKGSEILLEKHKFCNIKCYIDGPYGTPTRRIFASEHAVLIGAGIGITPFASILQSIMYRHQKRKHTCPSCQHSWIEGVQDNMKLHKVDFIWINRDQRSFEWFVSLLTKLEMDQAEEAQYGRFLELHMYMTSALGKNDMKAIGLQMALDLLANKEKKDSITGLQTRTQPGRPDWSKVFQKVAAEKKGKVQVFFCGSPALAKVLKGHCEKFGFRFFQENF

Chain of Torsin-1A (Homo sapiens) (O14656 whole entry, looked up): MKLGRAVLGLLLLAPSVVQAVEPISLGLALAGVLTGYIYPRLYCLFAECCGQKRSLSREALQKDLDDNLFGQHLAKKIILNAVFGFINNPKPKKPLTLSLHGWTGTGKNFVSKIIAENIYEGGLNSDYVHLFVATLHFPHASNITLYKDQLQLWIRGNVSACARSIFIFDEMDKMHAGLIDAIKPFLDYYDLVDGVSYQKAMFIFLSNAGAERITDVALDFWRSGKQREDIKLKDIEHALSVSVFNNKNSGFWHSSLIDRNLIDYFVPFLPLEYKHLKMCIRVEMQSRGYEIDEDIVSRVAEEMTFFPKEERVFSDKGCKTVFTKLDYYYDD
Chain of NADPH oxidase 2 (Homo sapiens) (P04839 whole entry, looked up): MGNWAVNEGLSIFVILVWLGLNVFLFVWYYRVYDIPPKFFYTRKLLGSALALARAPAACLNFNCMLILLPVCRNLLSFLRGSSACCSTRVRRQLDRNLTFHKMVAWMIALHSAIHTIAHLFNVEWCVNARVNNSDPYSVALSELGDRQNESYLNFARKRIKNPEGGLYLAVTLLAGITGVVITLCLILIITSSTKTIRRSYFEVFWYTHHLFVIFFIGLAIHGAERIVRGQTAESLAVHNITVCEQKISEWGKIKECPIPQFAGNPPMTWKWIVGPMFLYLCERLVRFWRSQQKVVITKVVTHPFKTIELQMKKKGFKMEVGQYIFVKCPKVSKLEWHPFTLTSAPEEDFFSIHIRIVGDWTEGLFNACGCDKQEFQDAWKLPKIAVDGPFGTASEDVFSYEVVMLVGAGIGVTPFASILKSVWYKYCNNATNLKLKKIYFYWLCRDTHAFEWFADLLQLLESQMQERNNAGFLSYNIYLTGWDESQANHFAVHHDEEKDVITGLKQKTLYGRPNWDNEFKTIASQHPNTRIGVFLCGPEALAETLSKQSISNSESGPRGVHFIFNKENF
Chain of Streptavidin (Streptomyces avidinii) (P22629 whole entry, looked up): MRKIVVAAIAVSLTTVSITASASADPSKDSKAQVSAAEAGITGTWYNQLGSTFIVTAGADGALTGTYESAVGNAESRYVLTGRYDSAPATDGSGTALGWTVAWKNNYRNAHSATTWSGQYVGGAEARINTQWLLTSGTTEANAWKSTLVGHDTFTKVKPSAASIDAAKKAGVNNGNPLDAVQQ
Chain of NADPH oxidase 4 (Homo sapiens) (Q9NPH5 whole entry, looked up): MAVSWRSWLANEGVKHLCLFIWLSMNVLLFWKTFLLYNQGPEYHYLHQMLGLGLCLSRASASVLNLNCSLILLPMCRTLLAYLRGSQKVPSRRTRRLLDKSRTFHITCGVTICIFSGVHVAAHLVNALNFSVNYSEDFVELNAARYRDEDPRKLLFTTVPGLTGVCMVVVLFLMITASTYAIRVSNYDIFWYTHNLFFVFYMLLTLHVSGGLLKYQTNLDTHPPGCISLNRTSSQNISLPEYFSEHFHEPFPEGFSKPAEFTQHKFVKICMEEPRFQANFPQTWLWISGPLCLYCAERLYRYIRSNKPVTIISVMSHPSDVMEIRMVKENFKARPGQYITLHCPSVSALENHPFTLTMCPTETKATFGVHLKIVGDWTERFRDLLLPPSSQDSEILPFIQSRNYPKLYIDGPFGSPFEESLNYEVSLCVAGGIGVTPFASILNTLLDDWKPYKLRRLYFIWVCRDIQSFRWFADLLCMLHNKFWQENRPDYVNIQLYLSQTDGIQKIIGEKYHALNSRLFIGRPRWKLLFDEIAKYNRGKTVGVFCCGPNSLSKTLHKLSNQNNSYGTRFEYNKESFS

Take `C=CCC(OC(C)=O)[C@@H]1[C@@H](N(Cc2cccc3ccccc23)C(=O)c2ccc(-c3ccccc3)cc2)c2cc(OCCCO)ccc2N1C(=O)c1ccc2ccccc2c1` (stereo not given in full): the composite z-score was -0.0128 in experiment [1]; 0.486 in experiment [6]; 0.0816 in experiment [7]; -0.219 with Torsin-1A (Homo sapiens) [8]; -0.0217 with Torsin-1A (Homo sapiens) [9]; 0.711 in experiment [10]. Also, in experiment [12], the composite z-score is 0.0153. Besides, the z-score in experiment [2] was 0.107 (inactive); in experiment [3] it was -0.815 (inactive); in [4], 0.222 (inactive); in [5], 0.0667 (inactive); in experiment [11], -0.495 (inactive); in experiment [13], 0.135 (inactive). Also, the z-score is 0.396 (inactive) in [14]; -0.182 (inactive) in experiment [15]; 0.0644 (inactive) in experiment [16]; 0.174 in experiment [17]; -0.608 (inactive) in experiment [18]; 0.624 (inactive) in [19]. Also, the z-score in experiment [20] was -0.535.
Turning to `O=C(NCCO)C1=C[C@H](Oc2ccccc2I)[C@@H](O)[C@H](N(Cc2ccco2)C(=O)Cc2ccccc2)C1`, the composite z-score in experiment [1] is 0.234; in experiment [6] it was 0.317; in [7] it was -0.202; with Torsin-1A (Homo sapiens) [8] it was 0.303; with Torsin-1A (Homo sapiens) [9] it was 0.0805; in experiment [10] it was 0.412. Further, the composite z-score in experiment [12] was found to be 0.0752. In addition, the z-score was 0.0266 (inactive) in experiment [2]; -0.0382 (inactive) in experiment [3]; -0.78 (inactive) in experiment [4]; 0.603 (inactive) in [5]; -0.673 (inactive) in [11]; 0.877 (inactive) in experiment [13]. Also, the z-score in experiment [14] is 0.799 (inactive); in experiment [15], 1.1 (inactive); in [16], 0.304 (inactive); in experiment [17] it was 0.202; in experiment [18] it was 1.34 (inactive); in experiment [19], 0.254 (inactive). Besides, in [20], the z-score is 0.351.
On to `O=C(NCCN1CCOCC1)[C@@H]1c2ccccc2C(=O)N(C2CCCCC2)[C@H]1c1ccc(CO)cc1`, for which the composite z-score in [1] was -0.178; in experiment [6] it was 0.254; in experiment [7], -0.153; in the experiment with Torsin-1A (Homo sapiens) [8], -0.945; with Torsin-1A (Homo sapiens) [9], -0.653; in experiment [10] it was -0.908. The composite z-score in experiment [12] was -0.007. The z-score in [2] is -0.742 (inactive); in experiment [3] it was 0.00698 (inactive); in experiment [4], 0.791 (inactive); in experiment [5], -0.168 (inactive); in [11], -0.306 (inactive); in experiment [13], 3.9 (inactive). Further, the z-score is 1.22 (inactive) in [14]; 1 (inactive) in [15]; 0.403 (inactive) in experiment [16]; 0.227 in experiment [17]; 0.822 (inactive) in experiment [18]; 1.3 (inactive) in experiment [19]. Also, in [20], the z-score is 0.579.
For the compound `C=C(/C(=C/C[C@H](OC(C)=O)c1ccc(CO)o1)c1cc(C(=O)OC)ccc1OC)C(C)C`, the composite z-score in experiment [1] is 0.0267; in [6] it was -0.489; in experiment [7] it was 0.0051; with Torsin-1A (Homo sapiens) [8] it was -0.501; in the experiment with Torsin-1A (Homo sapiens) [9], 0.241; in [10], 1.05. The same compound yielded a composite z-score in [12] of -0.0559. Also, the z-score was -3.56 (inactive) in [2]; 0.263 (inactive) in experiment [3]; 2.22 (inactive) in experiment [4]; 0.769 (inactive) in [5]; 0.376 (inactive) in experiment [11]; 2.48 (inactive) in [13]. For the same compound, the z-score in experiment [14] was -1.22 (inactive); in [15], 2.6 (inactive); in experiment [16], -2.17 (inactive); in experiment [17] it was 2.41; in experiment [18] it was -1.66 (inactive); in experiment [19], -1.85 (inactive). The z-score in [20] was -2.34.
For the compound `COc1cc2c(cc1OC)CN(C(=O)[C@H]1[C@@H]3C(=O)O[C@@H](c4ccccc4)[C@@H](c4ccccc4)N3[C@@H](c3ccc(O)cc3)[C@]13C(=O)Nc1ccc(C#CCCO)cc13)CC2`, the composite z-score is -0.0279 in experiment [1]; 0.491 in experiment [6]; -0.0405 in experiment [7]; 0.0143 with Torsin-1A (Homo sapiens) [8]; 0.618 with Torsin-1A (Homo sapiens) [9]; 0.0545 in experiment [10]. In experiment [12], the composite z-score is -0.147. Besides, the z-score in experiment [2] is -1.04 (inactive); in experiment [3], -0.827 (inactive); in experiment [4], 0.0653 (inactive); in experiment [5], -0.163 (inactive); in [11], 0.675 (inactive); in experiment [13] it was 1.06 (inactive). The z-score in experiment [14] is 0.736 (inactive); in experiment [15], 1.15 (inactive); in experiment [16] it was 0.689 (inactive); in experiment [17] it was 0.503; in experiment [18], 1.38 (inactive); in [19], -0.0637 (inactive). Moreover, the z-score in [20] is 1.08.
With `C=C(C)[C@@H]1CC=C(C(O)C2C=CC3C(=O)N(c4ccccc4)C(=O)C3N2Nc2ccccc2)CC1` (stereo not given in full), the composite z-score in experiment [1] is 0.371; in experiment [6], 2.43; in experiment [7] it was 0.906; with Torsin-1A (Homo sapiens) [8], 0.476; in the experiment with Torsin-1A (Homo sapiens) [9], 0.579; in [10], 0.456. Besides, the composite z-score in experiment [12] is 1.33. For the same compound, the z-score in experiment [2] is 0.0984 (inactive); in [3], -1.65 (inactive); in experiment [4], 0.0569 (inactive); in experiment [5], -0.0811 (inactive); in [11], -0.59 (inactive); in experiment [13], 8.1 (active). For the same compound, the z-score is 2.94 (inactive) in experiment [14]; 1.09 (inactive) in experiment [15]; 1.73 (inactive) in [16]; -0.798 in experiment [17]; -0.653 (inactive) in experiment [18]; -3.06 (inactive) in experiment [19]. Also, the z-score in [20] is -2.48.
With `CC(C)N1C(=O)[C@@]2(Cc3ccccc31)c1ccccc1C(=O)N(Cc1ccccc1Cl)[C@H]2c1ccc(CO)cc1`, the composite z-score in experiment [1] was -0.515; in [6], -0.136; in experiment [7], -0.29; with Torsin-1A (Homo sapiens) [8], -1.47; with Torsin-1A (Homo sapiens) [9], -0.848; in experiment [10] it was -1.25. The composite z-score in experiment [12] is -0.17. The z-score in [2] is -2.27 (inactive); in experiment [3], -1.68 (inactive); in experiment [4] it was 0.389 (inactive); in experiment [5], -0.389 (inactive); in experiment [11], 0.581 (inactive); in experiment [13], -0.0086 (inactive). Further, the z-score was -0.513 (inactive) in experiment [14]; 1.23 (inactive) in experiment [15]; -1.78 (inactive) in experiment [16]; 1.17 in [17]; 0.16 (inactive) in experiment [18]; 0.946 (inactive) in experiment [19]. Further, the z-score in experiment [20] is 1.04.
With `O=C1[C@@]23C=C(Br)[C@H](C[C@@H]2CCOC3)[C@@]12CO2`, the composite z-score in [1] was -0.0248; in experiment [6] it was 0.365; in [7], 0.0792; in the experiment with Torsin-1A (Homo sapiens) [8], 0.441; with Torsin-1A (Homo sapiens) [9], 0.219; in experiment [10] it was 0.534. For the same compound, the composite z-score in experiment [12] is -0.216. In addition, the z-score in experiment [2] is 0.35 (inactive); in [3], 0.725 (inactive); in [4], 0.221 (inactive); in [5], 0.767 (inactive); in [11], -0.0625 (inactive); in experiment [13], -0.306 (inactive). Moreover, the z-score in [14] is -0.261 (inactive); in [15], -0.0502 (inactive); in experiment [16] it was 0.0369 (inactive); in experiment [17], -0.31; in experiment [18], -0.172 (inactive); in [19] it was 0.723 (inactive). In addition, in [20], the z-score is -0.34.

Values taken from PubChem BioAssay.
